Measured values: PubChem BioAssay (NCI)
The panel holds about 83,000 compounds, 20% with a hit somewhere; the sample as a whole holds those more often.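 Cells were grown in 96-well plates and exposed to the test compound at a single concentration for 48 hours; results are reported as percent growth, with values below 10 considered active.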 Active and inactive are the calls of the source.

Columns and labels:
Assay in all cases: NCI-60 one-dose screen, 48 h (100 = growth as untreated, 0 = no growth, -100 = all killed)
[1] = system: NCI-H226 lung; conditions: 10 µM
[2] = system: NCI-H322M lung; conditions: 10 µM unless noted
[3] = system: HOP-62 NSCLC; conditions: 10 µM unless noted
[4] = system: NCI-H460 lung; conditions: 10 µM unless noted
[5] = system: NCI-H522 lung; conditions: 10 µM
[6] = system: A549/ATCC NSCLC; conditions: 10 µM unless noted
[7] = system: 786-0 renal; conditions: 10 µM unless noted
[8] = system: COLO 205 colon; conditions: 10 µM unless noted
[9] = system: DU-145 prostate; conditions: 10 µM unless noted
[10] = system: K-562 leukemia; conditions: 10 µM unless noted
[11] = system: MALME-3M melanoma; conditions: 10 µM unless noted
[12] = system: MDA-MB-231 breast; conditions: 10 µM unless noted
[13] = system: RXF 393 renal; conditions: 10 µM unless noted
[14] = system: SF-268 CNS; conditions: 10 µM unless noted
[15] = system: SF-295 CNS; conditions: 10 µM unless noted
[16] = system: SF-539 CNS; conditions: 10 µM unless noted
[17] = system: UACC-257 melanoma; conditions: 10 µM unless noted
[18] = system: M14 melanoma; conditions: 10 µM unless noted
[19] = system: HOP-92 NSCLC; conditions: 10 µM unless noted

Measured: growth

O=c1ccc2ccccc2o1
inactive: [1] 102% | [2] 115% | [3] 108% | [4] 114% | [5] 94.3% | [6] 94% | [7] 105% | [8] 114% | [9] 112% | [10] 112% | [11] 110% | [12] 100% | [13] 116% | [14] 102% | [15] 97.7% | [16] 102% | [17] 101% | [18] 104%

OC[C@@H](O)[C@@H](O)CO
inactive: [1] 98.6% | [2] 105% | [4] 107% | [19] 101% | [5] 96.6% | [6] 104% | [7] 104% | [8] 111% | [9] 111% | [11] 97.3% | [12] 94.7% | [13] 110% | [14] 108% | [15] 94.7% | [16] 102% | [17] 105% | [18] 106%

COc1nc2c(cc1S(=O)(=O)c1ccccc1)CCc1c-2cnn1-c1cccc(Cl)c1
inactive: [1] 80.3% | [3] 90.7% | [4] 80.6% | [19] 46.6% | [5] 75.6% | [6] 66.2% | [7] 72.8% | [8] 103% | [9] 97% | [10] 61.4% | [11] 78.7% | [12] 89.7% | [13] 76.7% | [14] 87.2% | [15] 80.2% | [16] 81.7% | [17] 78.7% | [18] 83.4%

CCCCCCCCCCCCCCCC[N+]1(C)CCOCC1
inactive: [1] 48.4% | [2] 37.1% | [6] 24.3% | [9] 28.7% | [15] 19.8% | [17] 49.4%
active: [4] 4.21% | [19] -15.3% | [5] -24.8% | [7] 5.35% | [8] -92.3% | [11] -2.82% | [12] -7.42% | [13] -79.9% | [14] -34.5% | [16] -1.77% | [18] 1.49%

NC(=O)c1cc(I)ccc1NC(=O)COc1ccc(Cl)cc1Cl
inactive: [1] 103% | [2] 98.5% | [3] 87.2% | [4] 103% | [5] 75.7% | [6] 90.4% | [7] 89.9% | [8] 101% | [9] 111% | [10] 31.5% | [12] 107% | [13] 99.3% | [14] 97.5% | [15] 90.2% | [16] 97% | [17] 89.6% | [18] 81.5%

CCCC1=NNC(=O)C1
inactive: [1] 108% | [3] 99% | [4] 109% | [19] 90.7% | [5] 94% | [6] 95.9% | [7] 95.8% | [8] 99.3% | [9] 125% | [10] 100% | [11] 101% | [12] 122% | [13] 113% | [14] 108% | [15] 97.5% | [16] 89.8% | [17] 90.9% | [18] 104%

COc1c(Cl)ccc2c(-c3nc4cc(Cl)c(F)cc4s3)cc(=O)oc12
active: [5] -78.2% | [7] -43.3%
inactive: [1] 94.8% | [2] 106% | [3] 86.6% | [4] 99.2% | [6] 78% | [8] 124% | [9] 97.1% | [10] 64.9% | [12] 65% | [13] 92.3% | [14] 29.5% | [15] 97.7% | [16] 90% | [17] 91.6% | [18] 95.5%

C=C(C)CCCC(C)CC#N (stereo unspecified)
inactive: [1] 99.4% | [3] 90.7% | [4] 107% | [19] 95.1% | [5] 90.3% | [6] 99.9% | [7] 97.3% | [8] 106% | [9] 105% | [10] 105% | [11] 88% | [12] 115% | [13] 105% | [14] 94.6% | [15] 94.3% | [16] 95.6% | [17] 104% | [18] 96.5%

COc1ccc2c(c1)c(=O)oc1c(C)c(OCC(C)=O)ccc12
inactive: [1] 104% | [2] 105% | [4] 103% | [5] 89.7% | [6] 85.1% | [7] 101% | [8] 128% | [9] 86.8% | [10] 102% | [11] 112% | [12] 114% | [13] 103% | [14] 85.6% | [15] 93.9% | [16] 94.3% | [17] 96.2% | [18] 112%

COc1ccc(OC)c2ncccc12
inactive: [1] 95.8% | [3] 90.2% | [4] 108% | [19] 72.2% | [5] 84% | [6] 108% | [7] 102% | [8] 106% | [9] 112% | [10] 96% | [11] 89.7% | [12] 109% | [13] 107% | [14] 102% | [15] 95% | [16] 102% | [17] 110% | [18] 93.5%

COc1cccc(C2C3=C(COC3=O)N(CCO)c3cc4c(cc32)CCC4)c1 (stereo unspecified)
inactive: [1] 13.4% | [2] 30.3% | [19] 48.2% | [6] 12.1% | [10] 15.8% | [11] 57.3% | [14] 22.6% | [17] 31.5%
active: [4] 1.42% | [5] -50.4% | [7] 0.563% | [8] -78.5% | [9] -26.5% | [12] -12% | [13] -3.06% | [15] -27.5% | [16] -17.9% | [18] -13.7%

COc1ccc(NC(=O)COc2ccccc2)c(C(N)=O)c1
active: [5] 6.28% | [8] -12.1% | [10] 9.36% | [13] 2.95% | [16] -46.8% | [18] 3.47%
inactive: [1] 71.6% | [2] 59.3% | [3] 20.3% | [4] 11.2% | [6] 24.8% | [7] 35.2% | [9] 23% | [12] 44.1% | [14] 50.7% | [15] 13.3% | [17] 61.7%

Cc1cc(C)c(S(=O)O)c(C)c1
inactive: [1] 99% | [2] 124% | [4] 109% | [19] 93.1% | [5] 101% | [6] 109% | [7] 112% | [8] 126% | [9] 120% | [11] 122% | [12] 102% | [13] 101% | [14] 114% | [15] 93.4% | [16] 104% | [17] 121% | [18] 116%

C[C@@H](Oc1cc(-c2cnn(C3CC4(CCCNC4)C3)c2)cnc1N)c1c(Cl)ccc(F)c1Cl (stereo partly specified)
active: [4] 0.489% | [19] -7.41% | [8] -30.9% | [10] 0.205% | [11] -64.7% | [12] 2.82% | [13] -9.61% | [17] -87.2% | [18] -59.5%
inactive: [1] 58.8% | [2] 58.9% | [5] 23.6% | [6] 16.6% | [7] 25.2% | [9] 36.7% | [14] 23% | [15] 14.4% | [16] 11.2%

CC(C)(C)CC(C)(C)N(CSc1ccc(Cl)cc1)CSc1ccc(Cl)cc1
active: [5] -4.63% | [12] 0.954% | [16] 6.24%
inactive: [1] 45.2% | [3] 83.4% | [4] 42.9% | [19] 23.3% | [6] 10.6% | [7] 41% | [8] 75.6% | [9] 73.8% | [10] 34.8% | [11] 82.1% | [13] 66.2% | [14] 31.5% | [15] 27.2% | [17] 63% | [18] 48.3%

C=C(C)COC(=O)c1ccccc1C(=O)OCC1(C)CO1 (stereo unspecified)
inactive: [1] 102% | [3] 102% | [4] 108% | [6] 94.8% | [7] 105% | [8] 106% | [9] 104% | [10] 110% | [12] 103% | [13] 117% | [14] 93.6% | [15] 91.9% | [16] 101% | [17] 101% | [18] 96.5%

CSc1nnc(-c2sc3nnc(-c4ccccc4)c(-c4ccccc4)c3c2O)o1
inactive: [1] 87.7% | [3] 71.1% | [4] 56.7% | [5] 96.6% | [6] 80.5% | [7] 88.7% | [8] 110% | [9] 84.7% | [12] 90.4% | [13] 82.6% | [14] 80.6% | [15] 40.8% | [16] 84.6% | [17] 91.6% | [18] 73%

O=C(Nc1ccc(Cl)c(Cl)c1)NC(CO)(CO)CO
inactive: [1] 97.5% | [3] 88.1% | [4] 103% | [19] 79.9% | [5] 88.7% | [6] 97.4% | [7] 92.3% | [8] 106% | [9] 112% | [10] 92.8% | [11] 87.7% | [12] 109% | [13] 100% | [14] 97.8% | [15] 94.4% | [16] 103% | [17] 97.5% | [18] 97.4%
